High-throughput results: PubChem, several laboratories
Efflux pump mplx: blocks antifungal efflux pumps in multiplex yeast assay | inhibition, % at 10 µM | S. cerevisiae Candida pump triplex, Nile Red efflux | hit rate 0.44% among 330,000;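 active = plate passing quality check with inhibition over a set limit, or well fluorescence over plate mean plus 4 SD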;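 note: Nile Red retained in pooled yeast measured as flow cytometry median fluorescence; 0% = buffer negative control and 100% = Enniatin B positive control; higher means more Nile Red kept so more efflux inhibition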
ATG4B inh: ATG4B (human) cysteine protease inhibition; ATG4B cleavage of LC3-PLA2, NBD-HPC fluorescence, 1 h; inhibition, % at 8.33 µM; hit rate 0.51% among 340,000; in the data active = inhibition above about 40%
Target sequence (Q9Y4P1 whole entry, looked up): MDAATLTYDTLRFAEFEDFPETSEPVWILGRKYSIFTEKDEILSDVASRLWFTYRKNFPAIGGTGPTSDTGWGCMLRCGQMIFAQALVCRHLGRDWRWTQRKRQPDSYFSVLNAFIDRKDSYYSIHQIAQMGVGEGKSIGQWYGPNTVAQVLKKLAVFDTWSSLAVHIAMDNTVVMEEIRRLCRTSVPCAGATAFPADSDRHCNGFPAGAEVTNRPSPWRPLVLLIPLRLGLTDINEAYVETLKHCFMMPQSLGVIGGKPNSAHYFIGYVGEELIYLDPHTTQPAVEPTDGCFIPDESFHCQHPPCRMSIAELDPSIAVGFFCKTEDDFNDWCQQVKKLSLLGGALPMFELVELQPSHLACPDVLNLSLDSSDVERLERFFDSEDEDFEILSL
GRK2 inh: inhibitors of human GRK2 displacing RNA aptamer; inhibition of aptamer binding, % at 10 µM; hit rate 0.59% among 330,000; bead flow cytometry, FAM-aptamer displacement from GRK2;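 active = inhibition of aptamer binding above 40%, roughly 3 SD of noise, on plates passing a quality check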;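 note: median bead fluorescence of bound FAM aptamer so fluorescent compounds give negative values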
Yeast superoxide: lowers age-related superoxide in aged yeast cells; superoxide response (% of plate mean), % at 10 µM; AID 2690; hit rate 0.18% among 330,000; S. cerevisiae aged cells, superoxide DHE fluorescence; stronger effect = lower value;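 active = superoxide response under a set limit, about three screen SD below normal, cut at about 65% in these data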;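 note: yeast aged for seven days with compound at 30 °C before DHE staining; 100% = average MFI of all compound-treated wells on the plate with controls excluded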
Superoxide pick: yeast aging superoxide inhibition, cherry pick confirmation; AID 434994; shares compounds with Yeast superoxide; S. cerevisiae aging, superoxide DHE fluorescence; stronger effect = lower value; superoxide response (% of plate), % at 10 µM; hit rate 1% among 850;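 active = superoxide signal below 65% of the plate average of sample wells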;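 note: cells aged with compound for 7 days at 30 degrees C before staining; 100% equals mean DHE fluorescence of all compound wells on the plate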
DHE counter: compound alters DHE oxidation or fluorescence in yeast; fluorescence response, % at 10 µM; shares compounds with Yeast superoxide; 850 tested, under 10 active; S. cerevisiae BY4741, flow cytometry; stronger effect = lower value;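 active = fluorescence response below 15%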;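 note: percent of the mean fluorescence averaged over all compound wells on the plate; lower means stronger quenching of DHE signal or ROS scavenging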
Numbers without * were called inactive; . = not tested or not shown. This is a sample that favours compounds with a hit; in the whole collection about 1.6% have one here.

SMILES	Efflux pump mplx	ATG4B inh	GRK2 inh	Yeast superoxide	Superoxide pick	DHE counter
Cc1nnsc1C(=O)NNS(=O)(=O)c1cc(C(F)(F)F)cc(C(F)(F)F)c1	0	-4	1	59*	96	96
O=C(CN1CCN(c2ccccn2)CC1)Nc1ccc(F)c(F)c1	0	-6	3	96	90	88
COC(CNC(=O)c1ccc2c(c1)ncn2-c1cccc(C)c1)OC	0	-1	2	79	.	.
O=C(c1cccc(F)c1)N1CCN(c2cccc(Cl)c2)CC1	0	-4	0	92	96	92
CN(C)S(=O)(=O)c1ccc(NC(=O)COC(=O)CC2CC3CCC2C3)cc1 (configuration not stated)	0	-16	0	117	.	.
CC(=O)N1c2ccc(S(=O)(=O)N3CCCCC3)cc2CC1C(=O)NCc1cccc(Cl)c1 (configuration not stated)	0	1	0	86	.	.
Nn1c(SCC(=O)Nc2ccc3c(c2)OCCO3)nnc1-c1ccccn1	1	1	4	54*	104	93
CC(C)(C)NC(=O)CSc1nc2ccc(Nc3nc(N4CCOCC4)nc(N4CCOCC4)n3)cc2s1	0	-25	0	94	.	.
CCc1ccccc1NC(=O)c1cc(=O)c2ccccc2o1	0	0	2	111	.	.
Cc1cc([N+](=O)[O-])ccc1NC(=O)C(C)N1CCN(c2ccccn2)CC1 (configuration not stated)	0	1	2	116	84	96
O=C(/C=C/c1ccccc1[N+](=O)[O-])NCc1ccccc1Cl	0	27	1	64*	116	105
CCCCOc1cccc(-c2cc(C(=O)NNC(=S)NCC)c3ccccc3n2)c1	0	7	0	124	.	.
O=c1cc(-c2ccccc2)nc2cc(-c3ccc(F)cc3)[nH]n12	0	-3	1	106	92	94
Cc1ccc(C)c(N2CCN(C(=O)c3ccccc3Br)CC2)c1	0	-7	1	108	101	105
Cc1ccc(-c2nc(-c3ccncc3)no2)cc1C	0	2	0	103	.	.
CCCN(CCC)C(=O)C[n+]1cccc(/C=N/O)c1	0	7	49*	99	.	.
Nc1ncccc1C(=O)OCC(=O)N1CCN(S(=O)(=O)c2ccc(Cl)cc2)CC1	0	-11	0	91	.	.
Cc1cc(OCC(=O)N(C)C2CCCCC2)cc(C)c1Cl	0	18	0	56*	101	96
CCOc1ccc(N(CC(=O)N2CCCCC2)S(=O)(=O)c2ccc(Cl)cc2)cc1	0	-3	0	102	.	.
CCOC(=O)N1CCN(C(=O)c2ccccc2NC(=O)COc2ccccc2)CC1	0	4	1	97	.	.
CCOc1ccc(S(=O)(=O)N2CCCC(C(=O)N3CCN(CC)CC3)C2)cc1Cl (configuration not stated)	0	-4	1	104	.	.
CC1O[C@@H](OCC2O[C@@H](Oc3cc(O)c4c(c3)OC(c3ccc(O)cc3)CC4=O)[C@H](O)[C@@H](O)[C@@H]2O)[C@H](O)[C@H](O)[C@H]1O (some centres not stated)	0	-1	1	62*	104	92
CC(C)CNC(=S)NNC(=O)c1csc2c1CCC(C)C2 (configuration not stated)	0	3	4	59*	91	89
O=C(CN1CCN(c2ccccn2)CC1)Nc1ccc(OCc2ccccc2)cc1	0	-11	0	107	.	.
C=CCn1c(SCC(=O)NC2CCCCC2)nnc1-c1ccc(OC)cc1	0	0	0	57*	114	112
SMILES	Efflux pump mplx	ATG4B inh	GRK2 inh	Yeast superoxide	Superoxide pick	DHE counter
COc1cccc(-c2cc3nc(-c4ccccc4)cc(=O)n3[nH]2)c1	0	-3	0	89	91	96
CC(C)(C)NC(=O)CSc1nc2cc(S(=O)(=O)N3CCCCC3)ccc2o1	0	-1	0	99	.	.
Cc1ccc(Nc2nnc(SCC(=O)c3ccc(O)cc3O)s2)cc1	0	-8	4	108	.	.
Cc1cccc(N2CCN(C(=O)CC(NC(=O)c3ccccc3)c3ccccc3)CC2C)c1 (configuration not stated)	2	-16	0	54*	84	91
CCOc1ccccc1NC(=O)N1CCC(C(=O)c2ccc(F)cc2)CC1	0	4	0	105	.	.
CCCn1ncc(C(=O)NC2CCCN(Cc3ccc(Cl)cc3)C2)c1C (configuration not stated)	0	-10	0	98	.	.
COc1ccc(Cl)cc1S(=O)(=O)NC(C)C(=O)NCCN1CCOCC1 (configuration not stated)	.	-5	.	.	.	.
COc1ccc(NC(=O)CSc2ccccc2)c([N+](=O)[O-])c1	0	29	0	101	.	.
